From PubChem BioAssay

Assay: compound effects on hepatocellular carcinoma cell viability – HepG2, calcein-AM fluorescence, 48 h, basal, profiling panel (AID 1164); further: test concentration not given here
Details: higher = more signal

Structure (SMILES) | z-score
NC(=O)NCC#Cc1ccc2c(c1)[C@]1(C(=O)N2)[C@H](c2ccc(OCCO)cc2)N2[C@H](c3ccccc3)[C@H](c3ccccc3)OC(=O)[C@H]2[C@@H]1C(=O)N1CCCCCCC1 | -0.455
O=C1C[C@@](C(=O)O)(c2ccc([N+](=O)[O-])cc2)[C@@H](c2ccc(CO)cc2)N1CC12CC3CC(CC(C3)C1)C2 | 0.313
O=C1C[C@@](C(=O)NCc2ccccc2)(c2ccc([N+](=O)[O-])cc2)[C@@H](c2ccc(CO)cc2I)N1C1CCCCC1 | 0.593
COc1cccc(C[C@H]2C[C@@H](CO[Si](C(C)C)(C(C)C)C(C)C)N3C(=O)[C@]4(C(C)=O)O[C@]23[C@H]2C(=O)N(C)C(=O)[C@H]24)c1 | -3.45
COCC(=C=CC[C@@H](O)c1ccccc1OCCO)C[C@@H](O)COCc1ccccc1 | 1.13
COC(=O)C(CC#Cc1ccc2c(c1)[C@]1(C(=O)N2)[C@H](C(=O)N2CCc3cc(OC)c(OC)cc3C2)[C@H]2C(=O)O[C@H](c3ccccc3)[C@H](c3ccccc3)N2[C@@H]1c1ccc(O)cc1)C(=O)OC | 0.613
CN1C(=O)C2C=CC(C(O)COCc3ccccc3)N(Nc3ccccc3)C2C1=O (stereo not drawn) | -0.465
Cc1ccccc1C(O)C1C=CC2C(=O)N(Cc3ccccc3)C(=O)C2N1n1cnnc1 (stereo not drawn) | -0.734
